In PubChem BioAssay (NCI):
Compounds without any hit were thinned out: in the full panel of roughly 83,000, 20% have a hit.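 Activity criterion: percent growth below 10, measured after cells in 96-well plates were exposed to a single compound concentration for 48 hours.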 A number with no mark means an inactive call. The source made the active and inactive calls.

tested on: SN12C renal; assay: NCI-60 one-dose screen, 48 h (100 = growth as untreated, 0 = no growth, -100 = all killed); conditions: 10 µM unless noted

Row | SMILES | growth
1 | C#C[C@]1(O)CC[C@H]2[C@@H]3CC=C4c5nc(Nc6ccccn6)sc5CC[C@]4(C)[C@H]3CC[C@@]21C | 32.1%
2 | Cn1cc(-c2nnc(-c3cn(C)c4ncccc34)o2)c2ccccc21 | 28.4%
3 | O=C1C(Cl)=C(Nc2ccc3cn[nH]c3c2)C(=O)c2ccccc21 | -42.9% (active)
4 | COc1cc(/C=C/C(=O)/C=C/c2ccc(-n3ccnc3C)cc2)ccc1O | 91.4%
5 | Nc1cc(Cl)cc2cccnc12 | 91.1%
6 | CN(C)CCOc1ccc(/C(=C(/CCCl)c2ccccc2)c2ccccc2)cc1 | 23.7%
7 | Nc1cc(N)c(N=Nc2ccc(S(=O)(=O)O)cc2)cc1N=Nc1ccc(-c2ccc(N=Nc3ccc(O)c(C(=O)O)c3)cc2)cc1 | 102%
8 | Cn1cc(-c2noc(-c3cn(C)c4ncc(F)cc34)n2)c2ccccc21 | 33.6%
9 | Nc1ccc(NC(=O)c2ccccc2)c2c1C(=O)c1ccccc1C2=O | 97.8%

tested on: UO-31 renal; assay: as above; conditions: 10 µM unless noted

Row | SMILES | growth
10 | COc1ccc2c(c1)c(-c1noc(-c3cn(C)c4ncc(F)cc34)n1)cn2C | 85.1%
11 | O=C(N/N=C\c1cc(Cl)ccc1O)N/N=C/c1cc(Cl)ccc1O | 17.3%
12 | O=C(O)c1ccccc1C(F)(F)F | 95.3%
13 | CS(=O)(=O)c1cccnn1 | 79.9%
14 | O=C(Nc1ccc(Oc2ccc(F)cc2)c(Cl)c1)c1cccnn1 | 55%
15 | CCC(Br)(CC)C(=O)c1ccc(OCC(=O)O)c(Cl)c1Cl | 92.1%
16 | NC(=O)c1cccc(-c2ccc(S(=O)(=O)Nc3ccc4c(c3)N(C(=O)C3CC3)CCC4)cc2)c1 | 82.2%
17 | C#CCC(C(=O)OCC)C(=O)OCC | 85%
18 | O=[N+]([O-])c1cc(CCl)ccc1OCCBr | 80.8%
19 | O=C(O)c1cn(C2CC2)c2cc(N3CCN(Cc4cc(Cl)ccc4O)CC3)c(F)cc2c1=O | 40.7%
20 | Cc1ccc(C2=C/C(=C/c3ccc(Br)cc3)C(=O)N2CCc2ccc(S(N)(=O)=O)cc2)cc1 | 61.8%
21 | COc1ccc(C(=O)/C=C/c2ccccn2)c(O)c1 | 53.1%
22 | Cc1cc(C)c(S(=O)(=O)/N=c2/n(-c3ccccc3)nc3n2CCN3C2=NCCN2)c(C)c1 | 61.2%
23 | Cc1ccc(S(=O)(=O)n2cc(C(=O)C(=O)N3CCCCC3)c3ccccc32)cc1 | 53.6%
24 | COc1cc(C)cc2oc3oc(=N)c(C(=O)c4ccccc4)cc3c(=O)c12 | 79.3%
25 | COc1ccc(OC)c([N+](=O)[O-])c1C(=O)CNC(C)=O | 84.7%
26 | Cc1ccc(S(=O)(=O)N/N=C2\CC3CCC2(C)C3(C)C)cc1 (stereo not drawn) | 86.4%
27 | O=C(N=c1n(-c2ccccc2)nc2n1CCN2C1=NCCN1C(=O)c1ccc(Cl)cc1)c1ccc(Cl)cc1 | 59.8%
28 | O=C(NCc1ccc(Cn2c(=O)sn(-c3ccccc3)c2=O)cc1)OCc1ccc2c(Br)cc(Br)c(O)c2n1 | -100% (active)
29 | C=C(C)[C@@H]1CC[C@]2(COCCC#N)CC[C@]3(C)[C@H](CC[C@@H]4[C@@](C)(CCCNCCC#N)[C@H](C(=C)C)CC[C@]43C)[C@@H]12 | 15.3% [100 µM]
30 | O=C(Nc1cccc(F)c1)c1cc(=O)[nH]c2cc(Br)ccc12 | 51.5%
31 | O=C(NCCCNC(=O)OCc1ccc2c(Br)cc(Br)c(O)c2n1)OCc1ccc2c(Br)cc(Br)c(O)c2n1 | -100% (active)
32 | COc1ccc(OC)c(NC=O)c1 | 92%
33 | CCN(CCNc1ccc(C)c2sc3cc(Cl)ccc3c(=O)c12)CC(C)O (stereo not drawn) | -61.8% (active)
34 | CN(C)c1ccc(-c2ccc(-c3ccc(C(=N)N)cc3)s2)cc1 | 80.8%
35 | CC(=O)OC[C@]12CC[C@@H]([C@@H](C)C(N)=O)[C@@H]1[C@H]1CC[C@@H]3[C@@]4(C)CC[C@H](OC(C)=O)C(C)(C)[C@@H]4CC[C@@]3(C)[C@]1(C)CC2 | -97.5% [100 µM] (active)
36 | O=C(Nc1ccccc1)Nc1ccc(C(=O)/C=C/c2ccc(N3CCCC3)cc2)cc1 | 67.7%
37 | C#C[C@]1(O)CC[C@H]2[C@@H]3CC=C4c5nc(Nc6ccccn6)sc5CC[C@]4(C)[C@H]3CC[C@@]21C | -24.4% (active)
38 | Cn1cc(-c2nnc(-c3cn(C)c4ncccc34)o2)c2ccccc21 | 18%
